Measurements from PubChem BioAssay (Tox21).
Records with an inconclusive call do not appear. Where a call stands in place of a potency, no number is given. Some structures have more than one record in an assay (separate samples or runs), and their calls can disagree. Activity calls are given as the source filed them. Calls come from the whole dose curve.
Potency is the fitted concentration of half-maximal effect.

Assay: qHTS assay to identify small molecule agonists of the hypoxia (HIF-1) signaling pathway - cell viability counter screen (AID 1224844); note: nearly all actives have a fitted effect of over 50% in size
Conditions: HRE-bla ME-180 viability, CellTiter-Glo luminescence, 17 h; series mostly up to 76.8 µM; activity change, negative = cytotoxicity: at the top concentration
Text: National Center for Advancing Translational Sciences [NCATS]
NIH Chemical Genomics Center [NCGC]
U.S. Environmental Protection Agency [EPA]
National Institutes of Environmental Health Sciences [NIEHS]
National Toxicology Program [NTP]
U.S. Food and Drug Administration [FDA]
Hypoxia-inducible factor-1 (HIF-1) is the major hypoxia-regulated transcription factor that controls cellular responses to low oxygen concentration. HIF-1 is composed of two subunits: hypoxia responsive HIF-1-alpha and constitutively expressed HIF-1-beta, which is also known as aryl hydrocarbon receptor nuclear translocator. During hypoxic conditions, HIF-1-alpha heterodimerizes with HIF-1-beta and translocates into the nucleus where the HIF-1 complex binds to the hypoxia-response element (HRE) and activates expression of target genes such as VEGF (vascular endothelial growth factor). The HIF-1 pathway is essential to normal growth and development, and is involved in the pathophysiology of cancer, inflammation, and ischemia.
Using a beta-lactamase reporter-gene under control of the hypoxia response element, a cell-based assay [CellSensor(TM) HRE-bla ME-180 from Life Technologies, Carlsbad, CA] was used to measure hypoxia-induced signaling. Tox21 10K library compounds were measured for their ability to induce the reporter gene activity. The cytotoxicity of the Tox21 compound library against HRE-bla ME-180 cell line was tested in parallel by measuring cell viability using CellTiter-Glo assay (Promega, Madison, WI) in the same assay wells.
Tox21 Assay Protocol Summary:
HRE-bla ME-180 cells were dispensed at 2,000 cells per well in 6 uL of assay medium containing 0.5% dialyzed FBS into black wall/clear-bottom 1536-well plates using a Multidrop Combi (Thermo Scientific, Waltham, MA) dispenser. After the assay plates were incubated at 37C and 5% CO2 for 5 hrs, 23 nL of compounds dissolved in DMSO, positive controls or DMSO only was transferred to each well of the assay plate using a Pintool station (Kalypsys, San Diego, CA). The assay plates were incubated at 37C and 5% CO2 for 17 hrs. One uL of LiveBLAzerTM B/G FRET substrate (CCF4-AM) (Life Technologies) was added to each well using a Flying Reagent Dispenser (FRD, Aurora Discovery, San Diego, CA). After 2 hr incubation at room temperature, fluorescence intensity (405 nm excitation, 460 nm and 530 nm emissions) was measured using an Envision plate reader (PerkinElmer, Shelton, CT). For cytotoxicity, 4 ul/well of CellTiter-Glo reagent was added into the assay plates using an FRD. After 30 min incubation at room temperature, the luminescence intensity was measured using a ViewLux plate reader (PerkinElmer).
In the case of `O=P(O)(O)O`, the Potency is reported as “inactive”. With `O=c1oc(=O)c2cc3c(=O)oc(=O)c3cc12` the Potency was “inactive”. For `C[Si](C)(C)O[Si](C)(C)C`, the Potency was “inactive”. With `CCCCOCCOCCOCCO` the Potency was “inactive”. With `O=C(Nc1ccc(Cl)cc1)Nc1ccc(Cl)c(Cl)c1` the Potency was “inactive”. With `CN(C)CCC=C1c2ccccc2CCc2ccccc21` the Potency was 38.9 µM (active). With `OCCO` the Potency was “inactive”. With `C[C@]12CC[C@H]3[C@@H](CCC4=CC(=O)CC[C@@]43C)[C@@H]1CC[C@@H]2C(=O)CO` the Potency was “inactive”. In the case of `c1cc(-c2ccncc2)ccn1`, the Potency is reported as “inactive”. For `O=Cc1ccccc1O`, the Potency was “inactive”. With `Cn1cnc([N+](=O)[O-])c1Sc1ncnc2nc[nH]c12` the “activity change, negative = cytotoxicity” value was -0.834% [at 35.3 µM] (inactive). With `CC(=O)O[C@]1(C(C)=O)CC[C@H]2[C@@H]3C=C(Cl)C4=CC(=O)[C@@H]5C[C@@H]5[C@]4(C)[C@H]3CC[C@@]21C` the Potency was “inactive”. In the case of `COc1cc([C@@H]2c3cc4c(cc3[C@H](O)[C@H]3COC(=O)[C@H]23)OCO4)cc(OC)c1OC`, the “activity change, negative = cytotoxicity” value is reported as -22.5% (inactive). In the case of `OC(CCl)CCl`, the Potency is reported as “inactive”. In the case of `CC(C)(C)NC(=O)[C@H]1CC[C@H]2[C@@H]3CC[C@H]4NC(=O)C=C[C@]4(C)[C@H]3CC[C@]12C`, the Potency is reported as “inactive”. With `CN(C)CCN(Cc1cccs1)c1ccccn1` the Potency was “inactive”. For `COc1ccccc1/C=C/C=O`, the Potency was “inactive”. In the case of `CC1=CC2C3CC(C=C3C)C2C1` (stereo not given), the Potency is reported as “inactive”. With `CC1=CCC(C(C)(C)O)CC1` (stereo not given) the Potency was “inactive”. In the case of `CCCc1c(OCCCCc2nn[nH]n2)ccc(C(C)=O)c1O`, the Potency is reported as “inactive”. In the case of `CCOC(=O)C(C#N)=C(c1ccccc1)c1ccccc1`, the Potency is reported as “inactive”. In the case of `C=CC(C)(CCC=C(C)C)OC(C)=O` (stereo not given), the Potency is reported as “inactive”. With `CCC(C)(O)CCCC(C)C` (stereo not given) the Potency was “inactive”. For `OC1CCCCCCCCCCC1`, the Potency was “inactive”. In the case of `CC(=O)CC/C=C(\C)CCC=C(C)C`, the Potency is reported as “inactive”. For `c1ccc2c(c1)c1cccc3ccc4cccc2c4c31`, the Potency was “inactive”. For `O=CCc1ccccc1`, the Potency was “inactive”. With `CC(=O)c1ccccn1` the Potency was “inactive”. With `Cc1c(C(N)=O)cc([N+](=O)[O-])cc1[N+](=O)[O-]` the Potency was “inactive”. With `Cc1ccc(C(=O)c2cc(O)c(O)c([N+](=O)[O-])c2)cc1` the “activity change, negative = cytotoxicity” value was -2.69% (inactive). In the case of `COC(=O)Nc1nc2ccc(S(=O)c3ccccc3)cc2[nH]1` (stereo not given), the Potency is reported as “inactive”. With `CCCCC(CC)COCC1CO1` (stereo not given) the Potency was “inactive”. With `C[C@]12CCC(=O)C=C1CC[C@@H]1[C@@H]2C(=O)C[C@@]2(C)[C@H]1CC[C@]2(O)C(=O)CO` the Potency was “inactive”. With `Brc1cc(Oc2cc(Br)c(Br)c(Br)c2Br)c(Br)c(Br)c1Br` the Potency was 49.2 µM (active) and inactive. For `O=[N+]([O-])c1ccc2c(c1)Cc1ccccc1-2`, the “activity change, negative = cytotoxicity” value was -1.02% (inactive). For `CC(C)Oc1ccc2c(=O)c(-c3ccccc3)coc2c1`, the Potency was “inactive”. For `CCC(C)CO` (stereo not given), the Potency was “inactive”. For `O=C=Nc1ccc(Cc2ccc(N=C=O)cc2)cc1`, the “activity change, negative = cytotoxicity” value was -1.57% [at 35.3 µM] (inactive). For `COC(=O)C1=C(C)NC(C)=C(C(=O)OCCN(C)Cc2ccccc2)C1c1cccc([N+](=O)[O-])c1` (stereo not given), the “activity change, negative = cytotoxicity” value was -6.2% [at 35.3 µM] (inactive). For `O=C(COc1ccc(Cl)cc1)N1CCN(Cc2ccc3c(c2)OCO3)CC1`, the Potency was “inactive”.
